Screening results deposited in PubChem by several laboratories.
The list is not random: actives were taken first. Their share in the collection is about 4.6%.
SKKanGAS inh: SKKanGAS growth inhibition; S. pyogenes SKKanGAS, kanamycin growth, BacTiter-Glo, 6 h; inhibition, % at 7.5 µM; 300,000 compounds, 1.3% hits; AID 1662;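 active = mean replicate score, as percent of positive control median, at least 50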;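 also: strain carries kanamycin resistance gene driven by streptokinase promoter and grows in 40 µg/ml kanamycin; loss of luminescence reflects streptokinase promoter inhibition or plain growth inhibition; 0% = median of DMSO wells and 100% = positive control at its reference dose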
TIM10 inh: growth inhibitors of TIM10 yeast strain. inhibition, % at 10 µM. AID 463195. 330,000 compounds, 1.4% hits. S. cerevisiae TIM10 strain growth, BacTiter-Glo luminescence, 24 h;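 active = inhibition of 40% or more at the single tested concentration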;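 also: wild-type TIM10 isogenic control strain grown at permissive 25 °C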
PfHsp90 yeast 2: reduces growth (ATP signal) of yeast expressing P. falciparum Hsp90 | S. cerevisiae expressing PfHsp90, BacTiter-Glo ATP, 48 h; yeast lacking PDR1 and PDR3 efflux regulators | inhibition, % at 9.4 µM | 310,000 compounds, 0.32% hits | AID 504621;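 active = every replicate shows inhibition above about 80%, whatever the replicate mean, limit read from the data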;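 also: 0% = DMSO neutral controls and 100% = 20 µM radicicol positive controls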
tim23-1 inh: growth inhibitors of tim23-1 mutant yeast; S. cerevisiae tim23-1 growth, BacTiter-Glo luminescence, 24 h; inhibition, % at 20 µM; 330,000 compounds, 1.3% hits; AID 463212;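 active = growth inhibition of the mutant yeast at or above 50%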;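 also: temperature-sensitive mutant grown at 25 °C; plate controls were DMSO-treated mutant yeast for no effect and medium wells lacking yeast for full effect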
NLRP3 yeast inh: NALP3 inhibition in yeast; Yeast reconstituted NLRP3/ASC/caspase-1, beta-gal luminescence, 24 h; inhibition, % at 10 µM; 330,000 compounds, 0.39% hits;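 active = inhibition of 50% or more; inactive = inhibition below 50%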;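 also: plate controls were induced DMSO wells for no effect and uninduced yeast grown without galactose for full effect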
tim10-1 inh: inhibits growth of tim10-1 mutant yeast | inhibition, % at 20 µM | AID 463190 | S. cerevisiae tim10-1 ts strain growth, BacTiter-Glo, 24 h | 330,000 compounds, 2.2% hits;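 active = inhibition of at least 40%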;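 also: mutant grown at 25 °C; 0% = DMSO wells with yeast and 100% = wells holding no yeast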
Starred values were filed as active, the others as inactive; · = not tested or not shown.

SMILES | SKKanGAS inh | TIM10 inh | PfHsp90 yeast 2 | tim23-1 inh | NLRP3 yeast inh | tim10-1 inh
COc1cc(/C=N/NS(=O)(=O)c2ccc3ccccc3c2)ccc1OCc1ccc(C(=O)O)cc1 | 54.8* | 15.5 | 18.2 | 22.0 | 1.7 | -1.0
Cc1ccc(N(C)/N=C/c2ccc(Cl)cc2Cl)nn1 | 1.4 | -2.0 | -34.4 | 39.4 | 12.1 | 13.1
CC(=O)OCC1=C(C(=O)O)N2C(=O)C(NC(=O)CCn3nc(C(F)(F)F)c(Br)c3C3CC3)C2SC1 (centres undefined) | 109.7* | -1.7 | 15.6 | 13.1 | 10.1 | 3.9
CCc1ccc(/C=C2/SC(=S)N(CC(=O)Nc3nc4ccccc4s3)C2=O)cc1 | 79.3* | 2.2 | -3.3 | 25.9 | 12.1 | 16.0
O=C(Cc1ccc(Cl)cc1)NNC(=S)NC(=O)c1cccs1 | 81.9* | 23.0 | -20.6 | -22.9 | 30.4 | -18.6
CCOc1ccc(N(CC(=O)NCc2ccc(C)cc2)S(=O)(=O)c2c(C)[nH]c(=O)[nH]c2=O)cc1 | 58.8* | 11.0 | -11.7 | -10.5 | 15.6 | -7.6
N=C1/C(=C/c2ccc(-c3cccc(C(=O)O)c3)o2)C(=O)N=C2SC=C(c3ccccc3)N12 | 78.8* | 23.7 | -6.3 | 1.2 | 19.2 | 12.7
CCN(c1ccccc1)S(=O)(=O)c1ccc(C(=O)Nc2nnc(-c3ccco3)o2)cc1 | 63.0* | 19.4 | · | 14.4 | 18.8 | 8.9
CCOC(=O)c1ccc2[nH]c(C)c(C)c2c1 | -14.9 | 15.3 | 5.3 | 25.4 | 21.5 | 12.8
O=C(CCC(=O)Nc1cc(C(F)(F)F)ccc1Cl)N/N=C\c1cc([N+](=O)[O-])ccc1O | 102.6* | 18.0 | -21.6 | 13.3 | 25.9 | -6.1
Cc1nnc(SCC2=C(C(=O)O)N3C(=O)C(NC(=O)Cn4nc(C(F)F)c(Cl)c4C)C3SC2)s1 (centres undefined) | 96.5* | 11.4 | 20.1 | 7.4 | 6.6 | 6.7
CCN1C(=O)C(C(=O)c2ccccc2)SC1=S (centres undefined) | 6.5 | 3.4 | -1.8 | 10.3 | 17.7 | 6.0
CC(=O)O[C@]1(C(C)=O)CC[C@H]2[C@@H]3C[C@H](C)C4=CC(=O)CC[C@]4(C)[C@H]3CC[C@@]21C | -3.8 | 0.3 | 10.6 | 14.1 | 10.3 | 20.6
Cc1ccc(S(=O)(=O)Oc2cccc([N+](=O)[O-])c2)cc1 | · | · | -21.8 | · | · | ·
Cc1nc(-c2cccnc2)sc1C(=O)Nc1ccc(C(F)(F)F)cc1 | -2.9 | 19.9 | -1.6 | 23.8 | 9.2 | 37.1
CCC(C)N(C(=O)COC(=O)COc1c(C)cc(C)cc1C)C1CCS(=O)(=O)C1 (centres undefined) | 6.0 | -5.6 | · | 12.0 | 14.7 | 10.1
COc1ccc(C(=O)N/N=C/c2cc(Br)ccc2O)cc1OC | 85.8* | 21.7 | -9.5 | 39.5 | -4.5 | -8.7
CCOc1ccc(CCNC(=O)COC(=O)c2cc(=O)[nH]c3ccccc23)cc1OCC | 7.3 | 8.9 | -6.5 | 9.4 | -3.2 | 5.6
COc1ccccc1NC(=O)/C(C#N)=C/c1cccnc1 | 1.4 | 20.4 | 7.5 | 44.7 | 19.7 | 23.7
O=C(c1cc(S(=O)(=O)N2CCOCC2)ccc1Cl)N1CCc2ccccc2C1 | -1.4 | 11.7 | -7.6 | 17.3 | 7.4 | 11.8
CN(C)CCn1nnc2c(=O)oc3ccccc3c21 | · | 3.1 | 12.0 | -4.3 | -2.1 | 1.2
CCOc1ccc(N2C(=O)CC(Sc3nc4ccc(OCC)cc4s3)C2=O)cc1 (centres undefined) | 5.5 | -7.2 | 5.9 | -20.4 | 18.8 | -4.9
Cc1ccc(NS(=O)(=O)c2cc([N+](=O)[O-])ccc2NNC(=S)Nc2cccc(Cl)c2)c(C)c1 | 88.5* | · | 12.3 | · | · | ·
COc1ccccc1/C=C1\S/C(=N/NC(=O)c2cccc(Br)c2)NC1=O | 81.0* | 29.8 | -24.7 | 18.0 | 6.8 | 39.1
COc1ncnc2sc(-c3ccccc3)cc12 | 4.8 | -1.0 | -15.8 | 24.6 | 38.0 | -13.6
SMILES | SKKanGAS inh | TIM10 inh | PfHsp90 yeast 2 | tim23-1 inh | NLRP3 yeast inh | tim10-1 inh
CCc1ccccc1NC(=O)c1cccc(Oc2ccc([N+](=O)[O-])cc2Cl)c1 | 11.5 | -15.5 | 92.3* | -59.7 | 26.2 | 6.5
Cc1nn(-c2ccccc2)c(Cl)c1C1C(C#N)=C(N)OC2=C1C(=O)CCC2 (centres undefined) | 86.9* | 10.2 | 17.1 | 11.4 | -7.6 | 34.0
O=C(/C=C/c1cn(-c2ccccc2)nc1-c1ccccc1)Nc1ccc(C(=O)O)cc1 | 49.9* | 8.4 | -35.4 | 13.1 | -5.9 | 10.7
CCN(c1ccccc1)S(=O)(=O)c1ccc(C(=O)Nc2nnc(C3CC3)o2)cc1 | 77.7* | 20.5 | 0.1 | 17.3 | 17.4 | 23.0
O=C(Oc1ccc(-c2cnc3ccccc3n2)cc1)c1ccc(Cl)c([N+](=O)[O-])c1 | 74.0* | -6.0 | -9.2 | -6.9 | 22.7 | -16.6
Cc1[nH]c2c(C)cccc2c1CCNC(=O)c1ccc2c(c1[N+](=O)[O-])C(=O)c1ccccc1C2=O | 45.4 | 39.6 | -11.2 | 39.3 | 36.0 | 26.7
Cc1cc(C)c(S(=O)(=O)Oc2ccccc2[N+](=O)[O-])c(C)c1 | · | · | -17.7 | · | · | ·
O=C(CSc1nc2ccccc2[nH]1)c1ccccc1F | -6.7 | 9.8 | -17.1 | 21.1 | 14.5 | 20.7
O=C(CN1C(=O)S/C(=C\C=C\c2ccccc2)C1=O)Nc1ccccc1C(=O)O | 70.3* | 7.0 | -7.2 | 5.0 | -5.4 | 7.6
COc1ccccc1Sc1nc(-c2ccccn2)ncc1OC | 83.0* | -11.5 | 35.3 | 14.8 | -5.8 | 18.8
CC(C)Cc1nn2c(=O)cc(CSCC(=O)Nc3ccccc3F)nc2s1 | -2.9 | -5.7 | -24.0 | 8.2 | 9.6 | -1.8
O=C(O)C(c1ccccc1)N1C(=O)/C(=C\c2ccc(-c3ccccc3Cl)o2)SC1=S (centres undefined) | 102.0* | 8.0 | -16.9 | 28.4 | 20.3 | 24.8
COc1ccc(-n2c(=S)[nH]c3cc(C(=O)NCCCN4CCOCC4)ccc3c2=O)cc1OC | 1.3 | -24.2 | 0.6 | 14.1 | 18.0 | 9.5
CCCN1C(=O)C2(SC(NC(C)=O)=NN2C(C)=O)c2cc(C)ccc21 (centres undefined) | 1.9 | 3.9 | · | 2.1 | -5.8 | -0.5
Cc1onc(-c2ccccc2)c1C(=O)NC(=S)Nc1sc2c(c1C#N)CCC(C)C2 (centres undefined) | -4.0 | 36.1 | -18.8 | 36.5 | 9.1 | 38.5
O=C1/C(=C\c2cc(Cl)c(O)c(Cl)c2)SC(=S)N1Cc1ccccc1 | 89.6* | · | -24.5 | · | · | ·
CC(C)Cc1csc(NC(=O)c2ccc(Cl)cc2)c1C(=O)O | 73.8* | 10.4 | 0.4 | 27.1 | 1.6 | 16.2
COc1cccc(N=Nc2c(N)[nH]n3c(=O)cc(-c4ccccc4)nc23)c1 | 109.6* | 8.6 | -4.3 | 11.3 | 17.5 | 12.5
C=CCn1c(=O)c(C(=O)Nc2ccccc2S(N)(=O)=O)c(O)c2ccccc21 | 23.6 | 21.2 | 18.1 | 12.7 | 12.9 | 8.1
